Results reported in the supplement of paper PMC10849652.
Targets with a hit are over-represented here; the source holds about 8,800 in all. About 0.5% of all pairs of compound and target were hits.

Assays:
Assay in all cases: log2 fold change, soluble protein after heating vs DMSO (PISA); higher = thermal stabilisation; K562 lysate, 10 uM; active = over 0.2 and 3.5 SD of the protein, either way, in both replicates (recomputed)
[1] = compound: CS(=O)(=O)CCNCc1ccc(-c2ccc3ncnc(Nc4ccc(OCc5cccc(F)c5)c(Cl)c4)c3c2)o1 [lapatinib]
Method in brief: (§1)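 Dounce homogenisation of K562 pellets in PBS pH 7.4 with 1 mM MgCl2 produced a crude extract, used at 1 mg/mL protein. Exposure to 10 μM compound lasted 30 min, and aliquots were then heated for 3 min across 48°C-58°C, pooled and brought to 0.5% NP-40 at 4°C. The supernatant after 21,000xg for 90 min was quantified by TMTpro 16plex LC-MS/MS with channel sums equalised. Duplicate values are given as log-two fold change in thermal stability relative to solvent controls.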

[2] = compound: CS(=O)(=O)N1CCN(Cc2cc3nc(-c4cccc5[nH]ncc45)nc(N4CCOCC4)c3s2)CC1 [pictilisib]
Method in brief: as §1

[3] = compound: C[C@@H](Oc1cc(-c2cnn(C3CCNCC3)c2)cnc1N)c1c(Cl)ccc(F)c1Cl [crizotinib]
Method in brief: as §1

[4] = compound: C[C@H](C1=CC=C(C=C1)C(=O)NC2=C3C=CNC3=NC=C2)N
Method in brief: as §1

[5] = compound: C[C@H](Nc1ncnc2nc[nH]c12)c1cc2cccc(Cl)c2c(=O)n1-c1ccccc1 [duvelisib]
Method in brief: as §1

[6] = compound: Cc1cc(Nc2cc(CN3CCOCC3)c3nc(C)c(Cc4ccc(Cl)cc4F)n3n2)n[nH]1 [gandotinib]
Method in brief: as §1

[7] = compound: Cc1cc(Nc2cc(N3CCN(C)CC3)nc(Sc3ccc(NC(=O)C4CC4)cc3)n2)n[nH]1 [tozasertib]
Method in brief: as §1

[8] = compound: Cc1ccc(-n2nc(C(C)(C)C)cc2NC(=O)Nc2ccc(OCCN3CCOCC3)c3ccccc23)cc1 [doramapimod]
Method in brief: as §1

[9] = compound: Cc1ccc(NC(=O)c2ccc(CN3CC[C@H](N(C)C)C3)c(C(F)(F)F)c2)cc1Nc1nccc(-c2cncnc2)n1 [bafetinib]
Method in brief: as §1

[10] = compound: Cc1cccc(CC(=O)N2CCc3c2ccc(-c2cn(C)c4ncnc(N)c24)c3F)n1
Method in brief: as §1

Measured: log2 fold change

WDR7 (UniProt Q9Y4E6)
inactive: [1] -0.029 | [2] -0.037 | [3] -0.058 | [4] -0.076 | [5] -0.008 | [6] 0.014 | [7] -0.012 | [8] 0.043 | [9] -0.04 | [10] 0.085

UQCC2 (UniProt Q9BRT2)
inactive: [1] 0.007 | [2] 0.009 | [3] 0.036 | [4] 0.158 | [5] 0.026 | [6] -0.091 | [7] -0.015 | [8] 0.014 | [9] 0.001 | [10] -0.093

VPS37B (UniProt Q9H9H4)
inactive: [1] 0.016 | [2] -0.053 | [3] 0.017 | [4] 0.034 | [5] -0.009 | [6] -0.028 | [7] 0.021 | [8] 0.006 | [9] -0.034 | [10] -0.04

WAC (UniProt Q9BTA9)
inactive: [1] 0.005 | [2] -0.04 | [3] 0.018 | [4] 0 | [5] -0.005 | [6] -0.014 | [7] 0.004 | [8] -0.031 | [9] -0.057 | [10] 0.043

WDR91 (UniProt A4D1P6)
inactive: [1] -0.003 | [2] -0.012 | [3] -0.009 | [4] -0.001 | [5] 0.002 | [6] 0.048 | [7] 0 | [8] 0.038 | [9] -0.05 | [10] 0.052

WDR3 (UniProt Q9UNX4)
inactive: [1] -0.012 | [2] -0.113 | [3] -0.003 | [4] -0.054 | [5] 0.008 | [6] -0.022 | [7] 0.003 | [8] 0.01 | [9] -0.083 | [10] 0.14

WDR45 isoform 2 (UniProt Q9Y484)
inactive: [1] -0.002 | [2] -0.011 | [3] -0.048 | [5] -0.04 | [6] -0.051 | [7] -0.025 | [8] 0.054 | [9] -0.047 | [10] 0.179
active: [4] -0.229

WDR36 (UniProt Q8NI36)
inactive: [1] 0.013 | [2] -0.008 | [3] -0.02 | [4] 0.024 | [5] 0.016 | [6] -0.097 | [7] 0.017 | [8] 0.061 | [9] 0.005 | [10] -0.004

WDR20 isoform 7 (UniProt Q8TBZ3)
Sequence of UniProt Q8TBZ3 (Q8TBZ3 whole entry, looked up): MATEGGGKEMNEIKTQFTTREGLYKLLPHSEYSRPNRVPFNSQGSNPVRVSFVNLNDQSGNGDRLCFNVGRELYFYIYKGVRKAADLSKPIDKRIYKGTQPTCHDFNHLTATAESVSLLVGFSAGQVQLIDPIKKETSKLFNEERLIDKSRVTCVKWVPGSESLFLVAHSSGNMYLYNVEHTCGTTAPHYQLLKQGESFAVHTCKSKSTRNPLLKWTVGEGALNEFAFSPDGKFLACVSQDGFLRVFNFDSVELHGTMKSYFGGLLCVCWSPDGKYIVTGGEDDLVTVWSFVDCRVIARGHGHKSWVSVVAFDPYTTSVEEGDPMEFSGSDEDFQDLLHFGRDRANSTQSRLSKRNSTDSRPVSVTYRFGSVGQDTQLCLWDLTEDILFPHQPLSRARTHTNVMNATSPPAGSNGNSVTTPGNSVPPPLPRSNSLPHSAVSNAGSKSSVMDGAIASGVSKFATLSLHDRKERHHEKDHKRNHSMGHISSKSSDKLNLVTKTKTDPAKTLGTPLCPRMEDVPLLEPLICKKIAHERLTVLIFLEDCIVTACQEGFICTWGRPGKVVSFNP
active: [4] -0.416
inactive: [1] 0.015 | [2] -0.006 | [3] -0.069 | [5] 0.043 | [6] -0.009 | [7] 0 | [8] -0.022 | [9] 0.07 | [10] 0.081

USP48 (UniProt Q86UV5)
inactive: [1] -0.05 | [2] 0.037 | [3] 0.13 | [5] -0.022 | [6] 0.068 | [7] 0.035 | [8] -0.181 | [9] -0.134 | [10] 0.182
active: [4] -0.577

UNC13D (UniProt Q70J99)
Sequence of UniProt Q70J99 (Q70J99 whole entry, looked up): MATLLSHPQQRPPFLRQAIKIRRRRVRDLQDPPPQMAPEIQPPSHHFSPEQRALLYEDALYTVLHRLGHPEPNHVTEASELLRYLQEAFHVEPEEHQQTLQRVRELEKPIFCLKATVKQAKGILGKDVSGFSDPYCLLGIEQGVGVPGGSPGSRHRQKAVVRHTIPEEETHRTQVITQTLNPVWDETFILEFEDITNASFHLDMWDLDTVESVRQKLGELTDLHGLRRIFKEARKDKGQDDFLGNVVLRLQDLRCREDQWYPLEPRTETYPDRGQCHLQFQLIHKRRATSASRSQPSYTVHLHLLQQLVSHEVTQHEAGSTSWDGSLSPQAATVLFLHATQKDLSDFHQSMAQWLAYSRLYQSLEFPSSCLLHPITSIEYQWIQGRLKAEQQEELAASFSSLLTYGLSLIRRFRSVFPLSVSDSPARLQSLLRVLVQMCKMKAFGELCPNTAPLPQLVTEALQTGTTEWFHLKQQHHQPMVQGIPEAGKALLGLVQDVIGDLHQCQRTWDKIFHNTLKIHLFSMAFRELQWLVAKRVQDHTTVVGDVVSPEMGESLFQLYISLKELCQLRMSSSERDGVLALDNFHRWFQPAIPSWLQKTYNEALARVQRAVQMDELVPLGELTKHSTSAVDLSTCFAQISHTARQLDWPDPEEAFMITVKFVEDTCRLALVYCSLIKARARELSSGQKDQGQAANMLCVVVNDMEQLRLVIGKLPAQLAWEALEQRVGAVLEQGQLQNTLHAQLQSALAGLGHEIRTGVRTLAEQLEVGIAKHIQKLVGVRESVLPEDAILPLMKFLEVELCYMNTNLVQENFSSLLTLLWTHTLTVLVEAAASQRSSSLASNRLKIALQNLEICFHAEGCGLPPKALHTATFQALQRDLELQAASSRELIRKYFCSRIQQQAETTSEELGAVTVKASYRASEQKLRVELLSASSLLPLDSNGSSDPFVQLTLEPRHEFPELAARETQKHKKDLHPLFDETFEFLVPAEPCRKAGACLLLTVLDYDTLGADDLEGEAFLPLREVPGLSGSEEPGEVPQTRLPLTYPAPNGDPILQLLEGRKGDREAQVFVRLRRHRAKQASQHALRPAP
inactive: [1] -0.032 | [2] -0.032 | [3] -0.038 | [4] 0.029 | [5] -0.039 | [6] -0.089 | [7] -0.015 | [8] 0.009 | [9] -0.066 | [10] 0.002

UTP18 (UniProt Q9Y5J1)
inactive: [1] 0.032 | [2] 0.125 | [3] -0.05 | [4] 0.097 | [5] -0.065 | [6] -0.055 | [7] 0.074 | [8] -0.025 | [9] -0.084 | [10] -0.038

WDR62 isoform 4 (UniProt O43379)
inactive: [1] -0.025 | [2] 0.028 | [3] -0.048 | [4] -0.021 | [5] 0.006 | [6] -0.032 | [7] 0.034 | [8] 0.038 | [9] -0.05 | [10] 0.08

XPO1 (UniProt O14980)
inactive: [1] -0.039 | [2] 0 | [3] -0.034 | [4] -0.037 | [5] -0.026 | [6] -0.043 | [7] 0.021 | [8] -0.001 | [9] -0.02 | [10] 0.07

ZNF451 (UniProt Q9Y4E5)
inactive: [1] -0.044 | [2] -0.054 | [3] -0.042 | [4] -0.053 | [5] 0.007 | [6] -0.069 | [7] -0.045 | [8] 0.052 | [9] -0.074 | [10] 0.003

VPS18 (UniProt Q9P253)
inactive: [1] 0.009 | [2] -0.017 | [3] -0.049 | [4] -0.056 | [5] -0.04 | [6] -0.032 | [7] -0.003 | [8] -0.004 | [9] -0.06 | [10] 0.047

VRK2 (UniProt Q86Y07)
active: [4] 0.353
inactive: [1] 0.03 | [2] 0.002 | [3] -0.069 | [5] -0.016 | [6] -0.04 | [7] -0.026 | [8] -0.063 | [9] -0.03 | [10] 0.03

ZNF593 (UniProt O00488)
Sequence of UniProt O00488 (O00488 whole entry, looked up): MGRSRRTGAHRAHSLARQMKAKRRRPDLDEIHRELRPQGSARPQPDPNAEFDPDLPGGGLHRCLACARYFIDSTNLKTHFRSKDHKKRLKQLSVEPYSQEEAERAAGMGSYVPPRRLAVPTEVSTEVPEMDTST
inactive: [1] -0.114 | [2] 0.078 | [3] 0.113 | [4] -0.087 | [5] 0.089 | [6] 0.016 | [7] 0.047 | [8] 0.033 | [9] 0.059 | [10] 0.045

VARS (UniProt P26640)
inactive: [1] -0.017 | [2] -0.027 | [3] -0.068 | [4] -0.004 | [5] 0.002 | [6] -0.092 | [7] -0.021 | [8] 0.022 | [9] -0.012 | [10] 0.029

YEATS4 (UniProt O95619)
active: [4] 0.609
inactive: [1] 0.023 | [2] 0.026 | [3] 0.02 | [5] -0.015 | [6] -0.126 | [7] -0.006 | [8] 0.064 | [9] -0.033 | [10] -0.083

YTHDC2 (UniProt Q9H6S0)
Sequence of UniProt Q9H6S0 (Q9H6S0 whole entry, looked up): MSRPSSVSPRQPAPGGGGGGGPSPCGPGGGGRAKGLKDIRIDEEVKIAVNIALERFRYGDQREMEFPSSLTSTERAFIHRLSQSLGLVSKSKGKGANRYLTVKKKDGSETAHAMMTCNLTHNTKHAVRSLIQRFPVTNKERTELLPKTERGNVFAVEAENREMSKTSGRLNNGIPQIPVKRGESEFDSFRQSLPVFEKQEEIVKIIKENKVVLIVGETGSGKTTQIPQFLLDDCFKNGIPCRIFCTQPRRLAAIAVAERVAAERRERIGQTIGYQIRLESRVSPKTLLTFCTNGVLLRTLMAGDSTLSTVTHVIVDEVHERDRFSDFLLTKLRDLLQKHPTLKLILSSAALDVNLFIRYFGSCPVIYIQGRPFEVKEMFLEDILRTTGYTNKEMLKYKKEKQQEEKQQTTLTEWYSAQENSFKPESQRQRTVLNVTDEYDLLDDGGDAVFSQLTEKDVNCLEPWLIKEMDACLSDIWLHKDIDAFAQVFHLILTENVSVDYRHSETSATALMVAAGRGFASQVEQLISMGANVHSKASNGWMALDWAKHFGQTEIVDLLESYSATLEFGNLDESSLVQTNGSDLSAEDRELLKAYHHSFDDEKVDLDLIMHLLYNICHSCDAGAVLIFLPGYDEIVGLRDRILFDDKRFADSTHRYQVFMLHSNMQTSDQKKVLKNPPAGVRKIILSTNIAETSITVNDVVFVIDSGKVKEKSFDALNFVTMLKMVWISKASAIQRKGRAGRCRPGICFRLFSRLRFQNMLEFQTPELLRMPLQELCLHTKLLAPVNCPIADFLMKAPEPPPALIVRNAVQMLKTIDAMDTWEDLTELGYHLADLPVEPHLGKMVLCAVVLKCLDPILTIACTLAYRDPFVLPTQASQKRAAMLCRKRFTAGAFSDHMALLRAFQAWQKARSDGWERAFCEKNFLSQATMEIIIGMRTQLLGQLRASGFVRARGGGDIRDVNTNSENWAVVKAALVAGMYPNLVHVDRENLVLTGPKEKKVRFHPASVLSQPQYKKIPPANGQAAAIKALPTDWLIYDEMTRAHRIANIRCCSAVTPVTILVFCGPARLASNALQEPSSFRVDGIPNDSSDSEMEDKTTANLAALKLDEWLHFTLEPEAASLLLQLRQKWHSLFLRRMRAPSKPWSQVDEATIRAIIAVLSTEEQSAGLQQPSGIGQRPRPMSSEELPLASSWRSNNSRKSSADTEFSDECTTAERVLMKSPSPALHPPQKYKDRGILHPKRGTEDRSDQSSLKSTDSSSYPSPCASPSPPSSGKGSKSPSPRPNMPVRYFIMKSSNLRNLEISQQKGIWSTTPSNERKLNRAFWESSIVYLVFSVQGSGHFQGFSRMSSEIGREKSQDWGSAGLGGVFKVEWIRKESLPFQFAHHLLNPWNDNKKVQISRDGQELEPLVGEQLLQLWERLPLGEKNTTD
inactive: [1] -0.029 | [2] -0.007 | [3] -0.042 | [4] 0.023 | [5] 0.032 | [6] -0.013 | [7] -0.03 | [8] 0.007 | [9] -0.022 | [10] -0.066

VPS39 (UniProt Q96JC1)
Sequence of UniProt Q96JC1 (Q96JC1 whole entry, looked up): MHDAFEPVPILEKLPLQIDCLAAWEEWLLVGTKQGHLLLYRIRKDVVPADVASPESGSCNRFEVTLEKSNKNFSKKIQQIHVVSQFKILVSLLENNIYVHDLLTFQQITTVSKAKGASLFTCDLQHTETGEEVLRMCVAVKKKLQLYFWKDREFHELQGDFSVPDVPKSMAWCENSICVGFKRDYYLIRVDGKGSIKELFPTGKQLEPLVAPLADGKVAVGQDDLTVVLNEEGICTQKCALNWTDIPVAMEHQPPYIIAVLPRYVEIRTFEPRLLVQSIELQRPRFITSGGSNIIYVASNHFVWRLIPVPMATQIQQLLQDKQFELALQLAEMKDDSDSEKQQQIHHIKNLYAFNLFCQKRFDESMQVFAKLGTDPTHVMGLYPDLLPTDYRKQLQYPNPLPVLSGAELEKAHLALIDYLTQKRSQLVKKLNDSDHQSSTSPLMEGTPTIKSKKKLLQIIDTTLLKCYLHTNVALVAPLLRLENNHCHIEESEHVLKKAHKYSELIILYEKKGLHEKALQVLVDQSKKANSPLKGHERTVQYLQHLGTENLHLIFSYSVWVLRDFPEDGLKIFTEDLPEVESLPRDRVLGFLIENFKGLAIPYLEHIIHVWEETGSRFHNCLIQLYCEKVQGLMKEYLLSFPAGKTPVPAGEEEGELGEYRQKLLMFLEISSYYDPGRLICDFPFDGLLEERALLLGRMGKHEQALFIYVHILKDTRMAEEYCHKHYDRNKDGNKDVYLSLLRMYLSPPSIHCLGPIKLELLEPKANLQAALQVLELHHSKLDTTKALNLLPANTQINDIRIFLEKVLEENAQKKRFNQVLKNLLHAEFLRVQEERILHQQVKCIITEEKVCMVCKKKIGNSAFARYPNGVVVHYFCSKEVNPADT
inactive: [1] -0.018 | [2] -0.018 | [3] -0.066 | [5] 0.015 | [6] -0.169 | [7] 0.021 | [8] 0.015 | [9] -0.045 | [10] -0.229
active: [4] 0.603

VPS11 (UniProt Q9H270)
inactive: [1] -0.025 | [2] -0.027 | [3] -0.029 | [4] -0.008 | [5] -0.04 | [6] -0.083 | [7] 0.024 | [8] 0.039 | [9] -0.077 | [10] 0.065

ZMYM2 (UniProt Q9UBW7)
inactive: [1] 0.028 | [2] -0.147 | [3] -0.079 | [4] 0.098 | [5] 0.028 | [6] -0.329 | [7] 0.046 | [8] 0.041 | [9] -0.024 | [10] -0.084

VAV1 (UniProt P15498)
Sequence of UniProt P15498 (P15498 whole entry, looked up): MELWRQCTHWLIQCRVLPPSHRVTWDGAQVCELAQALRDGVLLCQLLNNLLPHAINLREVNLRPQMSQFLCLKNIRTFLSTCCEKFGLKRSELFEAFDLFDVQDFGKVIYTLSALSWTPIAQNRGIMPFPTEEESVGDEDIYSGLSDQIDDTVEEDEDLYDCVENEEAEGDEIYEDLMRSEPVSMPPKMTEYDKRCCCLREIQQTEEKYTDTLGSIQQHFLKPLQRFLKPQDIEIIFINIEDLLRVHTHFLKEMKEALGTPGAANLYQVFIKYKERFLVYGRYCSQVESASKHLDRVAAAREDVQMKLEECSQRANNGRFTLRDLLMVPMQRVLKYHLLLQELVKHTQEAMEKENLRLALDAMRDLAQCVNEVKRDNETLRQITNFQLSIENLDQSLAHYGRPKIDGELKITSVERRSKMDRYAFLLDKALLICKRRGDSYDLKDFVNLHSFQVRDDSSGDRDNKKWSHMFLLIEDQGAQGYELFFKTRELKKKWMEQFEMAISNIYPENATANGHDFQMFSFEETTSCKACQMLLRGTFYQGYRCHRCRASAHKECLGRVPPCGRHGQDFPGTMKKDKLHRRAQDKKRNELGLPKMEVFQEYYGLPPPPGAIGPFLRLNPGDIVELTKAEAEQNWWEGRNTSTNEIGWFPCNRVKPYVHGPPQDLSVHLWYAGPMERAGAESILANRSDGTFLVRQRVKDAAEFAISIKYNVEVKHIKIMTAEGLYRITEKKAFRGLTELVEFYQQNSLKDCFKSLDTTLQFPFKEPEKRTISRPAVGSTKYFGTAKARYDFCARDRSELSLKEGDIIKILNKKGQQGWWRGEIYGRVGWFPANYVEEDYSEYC
inactive: [1] 0 | [2] 0.012 | [3] -0.059 | [4] -0.057 | [5] 0.071 | [6] -0.02 | [7] 0.011 | [8] -0.044 | [9] -0.087 | [10] 0.066

YDJC (UniProt A8MPS7)
inactive: [1] -0.003 | [2] -0.016 | [3] 0.022 | [4] -0.031 | [5] -0.044 | [6] 0.02 | [7] 0.022 | [8] 0.025 | [9] -0.017 | [10] -0.033

VPS13C (UniProt Q709C8)
inactive: [1] -0.008 | [2] 0.023 | [3] 0.003 | [4] -0.065 | [5] 0.021 | [6] -0.055 | [7] 0.052 | [8] -0.006 | [9] -0.054 | [10] 0.213

USP10 isoform 2 (UniProt Q14694)
inactive: [1] -0.01 | [2] -0.015 | [3] -0.03 | [4] -0.024 | [5] 0.009 | [6] -0.046 | [7] -0.014 | [8] -0.016 | [9] -0.014 | [10] 0.028

WIPI1 (UniProt Q5MNZ9)
inactive: [1] -0.021 | [2] -0.003 | [3] 0.058 | [4] -0.013 | [5] -0.014 | [6] 0.017 | [7] 0.039 | [8] -0.013 | [9] -0.038 | [10] -0.038

UPF3B (UniProt Q9BZI7)
inactive: [1] 0.005 | [2] 0.021 | [3] 0.007 | [4] -0.171 | [5] 0.016 | [6] 0.037 | [7] 0.031 | [8] 0.003 | [9] -0.012 | [10] 0.067
